From PubChem
Shown are actives, neighbours in structure and some others; about 7.9% of the full set was active somewhere.
Lassa entry inh: blocks Lassa virus binding to or entry into cells. Lassa virus pseudotype entry inhibition, cell reporter. Potency, µM (highest dose often 37.9 µM), most hits filed as inhibitors. hit rate 1.2% among 300,000. AID 540256; calls by dose curve; tested in HEK293 cells; further: nearly all actives have a fitted effect of over 50% in size
FMDV antiviral: antivirals against foot and mouth disease virus; FMDV antiviral cell-based qHTS; Potency, µM (top dose mostly 57.9 µM), most hits filed as inhibitors; hit rate 1.2% among 410,000; calls by dose curve; tested in HEK293T cells; further: read-out not given here; nearly all actives have a fitted effect of over 45% in size
HCMV inh: inhibitors of human cytomegalovirus; HFF cells, HCMV-luciferase reporter, 72 h; active compounds read low; activity change, negative = inhibition, % at 57.5 µM; hit rate 4.5% among 410,000; in the data active means activity change below about -60%; inconclusive means no clear call, values can overlap the other calls; inactive means above about -39%
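Cell-based, HFFs, 1000 cells/well, 16 h 37C; cpds in DMSO + HCMV-luc, MOI 1 PFU/cell; 72 h 37C; OneGlo luminescence after 5 min RT; norm. to buffer vs Salinomycin 10uM.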
MARV entry inh: blocks Marburg virus binding to or entry into cells | Marburg virus pseudotyped entry inhibition, cell reporter | Potency, µM (series often up to 37.8 µM), most hits filed as inhibitors | hit rate 1.8% among 300,000; calls by dose curve; tested in HEK293 cells
HCV inh: HCV inhibition | Huh7.5.1 HCVcc-Cre infection, luciferase reporter, 44 h | Potency, µM (highest dose often 41.8 µM), hits mostly inhibitors | hit rate 3.4% among 340,000; active means well fitted inhibition curve with a large enough effect; inconclusive means small, poorly fitted or top-dose-only effect, or another doubt; inactive means no such curve, though single readings can be large or run the other way
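Cells (1,000/well) were plated 4 h before compound, then infected with HCVcc-Cre virus (~0.5 moi). After 44 h further culture, infection was read as luciferase luminescence following a 15 min substrate incubation at room temperature.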
Large screens that a line does not name were inactive.

O=C(Nc1ccc(NC(=O)C2CCCCC2)nc1)c1ccccn1	Lassa entry inh inconclusive, MARV entry inh inconclusive
O=C1CCCCC1Sc1nnc(-c2ccc3c(c2)OCO3)o1 (stereo unspecified)	Lassa entry inh inconclusive, FMDV antiviral 3.98µM, HCMV inh inconclusive, MARV entry inh 5.62µM
COc1ccccc1NC(=O)CC1Nc2ccccc2NC1=O (stereo unspecified)	HCV inh 10µM
O=C(Oc1ccc(Br)cc1C(=O)/C=C/c1ccccc1F)c1ccco1	Lassa entry inh inconclusive, FMDV antiviral inconclusive, HCMV inh -77.6, MARV entry inh inconclusive, HCV inh 10µM
Cc1cc(C)n(-c2nc(NCCC(C)C)c3c4c(sc3n2)COC(C)(C)C4)n1	HCMV inh -96, MARV entry inh inconclusive
O=C(NCC1CCCO1)c1cccc(NS(=O)(=O)c2ccccc2)c1 (stereo unspecified)	MARV entry inh inconclusive, HCV inh inconclusive
COc1ccccc1N1C(=O)CC1(C#N)c1ccc(OCc2ccccc2)cc1 (stereo unspecified)	Lassa entry inh inconclusive, MARV entry inh inconclusive
CCCCN(C)C(=O)C1CCN(CCCc2ccccc2)CC1	none
CCN1C(=NCc2cccc(Cl)c2)NC(c2cccc(C(F)(F)F)c2)C(C(=O)OC)=C1C (stereo unspecified)	none (no result: FMDV antiviral, HCMV inh, HCV inh)
COc1cc(CNC(C)(C)CO)cc(Br)c1OCc1ccc(Cl)cc1Cl	Lassa entry inh inconclusive, FMDV antiviral inconclusive, HCMV inh -99.1, MARV entry inh 13µM, HCV inh 10µM
O=c1c2c3nc4ccccc4nc3n(Cc3ccccc3)c2ncn1Cc1ccco1	FMDV antiviral inconclusive, HCV inh inconclusive
COc1cc(C2c3c(-c4c(C)cc(C)cc4O)n[nH]c3C(=O)N2CCO)cc(OC)c1OC (stereo unspecified)	Lassa entry inh inconclusive (no result: HCV inh)
CCOC(=O)c1c(Cc2cccc(Cl)c2)c[nH]c1C	HCMV inh -62.3
Nc1ncnc(NCc2ccc(F)cc2)c1[N+](=O)[O-]	HCMV inh -72
O=C(Nc1ccccc1)Nc1ccc2snnc2c1	MARV entry inh inconclusive, HCV inh 11.2µM
CC(=O)N(C1=C(N2CCOCC2)C(=O)c2ccccc2C1=O)c1ccc(C(=O)O)cc1	FMDV antiviral inconclusive (no result: Lassa entry inh, MARV entry inh)
CCOC(=O)c1cnc2ccc(OCC)cc2c1NCc1ccccc1	Lassa entry inh inconclusive, FMDV antiviral inconclusive, HCMV inh -73, MARV entry inh inconclusive, HCV inh 10µM
CCC(c1nc2ccccc2[nH]1)n1c(=O)c(-c2cccnc2)nc2ccccc21 (stereo unspecified)	none (no result: Lassa entry inh, MARV entry inh, HCV inh)
COCCNC(=O)c1cccc2c1C(=O)c1ccc(N3CCOCC3)cc1S2(=O)=O	HCMV inh -102 (no result: Lassa entry inh, MARV entry inh)
Cc1noc(C)c1-c1nc(CS(=O)(=O)c2ccccc2)no1	HCMV inh -83.6
COc1ccc(Cn2c(=O)[nH]c3cc(C(=O)N4CCN(c5ccccc5F)CC4)ccc3c2=O)cc1	HCV inh inconclusive (no result: Lassa entry inh)
O=C(NCCOc1ccc(F)cc1)C1CCC(=O)N(Cc2ccc(Cl)cc2)C1 (stereo unspecified)	none (no result: Lassa entry inh, MARV entry inh, HCV inh)
COc1ccc(NC(=S)NCCc2ccccc2)c(OC)c1	HCV inh 22µM
CN(C)c1ccc(CNc2ccc3c(c2)ncn3C)cc1	HCMV inh -102, MARV entry inh inconclusive, HCV inh inconclusive
COC(=O)c1cc(-c2ccc(Br)cc2)c2c(=O)n(C)c(=O)n(C)c2n1	none (no result: Lassa entry inh, MARV entry inh)
COC(=O)C1=C(C)OC(N)=C(C#N)[C@H]1c1ccc(OC)c(OC)c1OC	none (no result: Lassa entry inh, FMDV antiviral, HCMV inh, HCV inh)
COc1ccc(CCNC(=O)NCc2noc3ccc(C)cc23)c(OC)c1	none (no result: MARV entry inh, HCV inh)
CC(C)n1cc(/C=C/c2cc[n+](C)cc2)c2ccccc21	Lassa entry inh inconclusive, FMDV antiviral inconclusive, HCMV inh -95, MARV entry inh 2.5µM, HCV inh 32µM
COc1cccc(Nc2ccc(N3CCCCC3)cc2)c1OC	HCMV inh -99 (no result: Lassa entry inh, MARV entry inh, HCV inh)
Brc1ccc(-c2nc(N3CCN(c4ccccc4)CC3)c3ccccc3n2)cc1	Lassa entry inh inconclusive, HCMV inh inconclusive (no result: MARV entry inh, HCV inh)
Cc1ccc(S(=O)(=O)Nc2cccc(C(=O)NCc3cccnc3)c2)cc1F	Lassa entry inh inconclusive, HCV inh inconclusive
CCc1ccc(NC(=O)c2ccc(F)c(S(=O)(=O)N3CCC(C)CC3)c2)cc1	Lassa entry inh inconclusive, FMDV antiviral inconclusive (no result: MARV entry inh, HCV inh)
O=C1OCCC1Sc1nnnn1-c1ccccc1 (stereo unspecified)	Lassa entry inh inconclusive
CCOc1ccc(-c2nc(CNC(=O)NC3CCCCC3)c(C)o2)cc1	none (no result: MARV entry inh, HCV inh)
CN(C)CCCN(C(=O)/C=C/c1cccs1)c1nc2ccc(F)cc2s1	HCMV inh inconclusive, MARV entry inh 8.9µM
CCOc1ccccc1OCCCC(=O)ON=C(N)c1ccccc1	none (no result: Lassa entry inh, MARV entry inh)
Cn1c(COc2ccc(Br)cc2)nnc1SC1CCc2ccccc2C1=O (stereo unspecified)	FMDV antiviral 31.6µM, MARV entry inh inconclusive, HCV inh inconclusive
O=C(NCc1ccco1)c1ccc2c(=O)n(Cc3ccco3)c(SCC(=O)N3CCCC3)nc2c1	MARV entry inh inconclusive, HCV inh 13µM
CCCCc1c(C)c(C#N)c2nc3ccccc3n2c1Nc1c(C)n(C)n(-c2ccccc2)c1=O	HCMV inh -90.0, HCV inh inconclusive
COc1cc2cnncc2cc1OC	none
O=C1[C@@H]2C=CC=CC2=NC(=S)N1CCN1CCC(=C(c2ccc(F)cc2)c2ccc(F)cc2)CC1	none (no result: Lassa entry inh, FMDV antiviral, HCMV inh, HCV inh)
COc1ccccc1-c1ccnc(-n2ncc(C(=O)N3CCN(C(C)C)CC3)c2-c2ccco2)n1	none (no result: Lassa entry inh, HCMV inh, MARV entry inh, HCV inh)
COc1ccc(-n2c(=S)[nH]c3cc(C(=O)Nc4ccccc4OC)ccc3c2=O)c(OC)c1	Lassa entry inh 6.31µM, FMDV antiviral inconclusive, HCMV inh inconclusive, HCV inh inconclusive
CN(Cc1ccccc1)C(=O)CSc1nc2ccccc2c(=O)n1Cc1ccco1	Lassa entry inh 5.8µM, HCMV inh -80, MARV entry inh 6.5µM, HCV inh inconclusive (no result: FMDV antiviral)
O=C1N2c3ccccc3CCc3cccc(c32)C1(O)C(F)(F)F (stereo unspecified)	FMDV antiviral inconclusive, HCMV inh -61, MARV entry inh inconclusive
Cc1ccccc1-n1c(SCC(=O)N/N=C/C=C/c2ccccc2[N+](=O)[O-])nc2ccccc2c1=O	Lassa entry inh inconclusive, HCMV inh inconclusive, MARV entry inh 7.08µM, HCV inh inconclusive
Cc1ccc(Cn2c(C(=O)O)c(CNCc3ccc(C)o3)c3ccc(C)cc32)cc1	none (no result: MARV entry inh, HCV inh)
CCc1nn(C(C)C(=O)NCCN2CCN(c3cccc(C)c3C)CC2)c(=O)c2cc3occc3n12 (stereo unspecified)	FMDV antiviral 28µM, MARV entry inh inconclusive, HCV inh 1.8µM
Cc1ccc(NC(=S)Nc2ccc(S(=O)(=O)N3CCOCC3)cc2)cc1S(=O)(=O)N1CCOCC1	Lassa entry inh 11.2µM, HCMV inh inconclusive
Cc1ccc(C(=O)CCC(=O)OCC(=O)N2CCN(S(=O)(=O)c3ccc(C)cc3C)CC2)cc1	none (no result: Lassa entry inh, MARV entry inh)
CCNC(=O)NC(=O)c1csc([N+](=O)[O-])c1	HCV inh inconclusive
